We go through 6 compounds from ChEMBL document CHEMBL1201862, “PubChem BioAssay data set” (2004).

Structures are written as SMILES. Screen size: about 340,000 compounds; about 12,000 (3.5%) were called active. Inconclusive results (about 18%) are left out. The calls are words filed in the database; no cut-off is given here. The sample as a whole holds a higher share of actives than the screen did.

This test in a line: qHTS Assay for Inhibitors of Hepatitis C Virus (HCV). The class given is functional. The conditions noted are these: read-out: Potency. A general note: Quantitative high-throughput screening tests each substance at several concentrations.
`C#CC(=O)N(c1cc(OC)ccc1OC)C(C(=O)NC1CCCC1)c1cccs1` (stereo unspecified): the AC50 is 112 µM (active). Next, `COc1ccc([C@@]23Oc4cc(OC)cc(OC)c4[C@]2(O)[C@H](O)[C@H](C(=O)N(C)C)[C@H]3c2ccccc2)cc1` [ROCAGLAMIDE]: 100 µM (active).

Turning to `[N-]=[N+]=NC[C@H](Cc1ccccc1)N1CC[C@@H](OCc2ccccc2)CCC1=O`, the AC50 is 100 µM (active). For `O=C(O)c1cc(O)c2c(c1)[C@@H]([C@H]1c3cc(C(=O)O)cc(O)c3C(=O)c3c(O[C@@H]4O[C@H](CO)[C@@H](O)[C@H](O)[C@H]4O)cccc31)c1cccc(OC3O[C@H](CO)[C@@H](O)[C@H](O)[C@H]3O)c1C2=O` (stereo partly specified), the AC50 was 79.4 µM (active). For the compound `Cl.N[C@@H](CCC(=O)O)C(=O)O` [GLUTAMIC ACID HYDROCHLORIDE], the AC50 was 1.12 µM (active). Next, `CO[C@H]1/C=C\O[C@@]2(C)Oc3c(C)c(O)c4c(O)c(c5c(c4c3C2=O)=NC2(CCN(CC(C)C)CC2)N=5)NC(=O)/C(C)=C\C=C/[C@H](C)[C@H](O)[C@@H](C)[C@@H](O)[C@@H](C)[C@H](OC(C)=O)[C@@H]1C`: 158 µM (active).
